Experimental data published in PubChem BioAssay (NCI).
Compounds without any hit were thinned out: in the full panel of roughly 79,000, 15% have a hit. A number with no mark means an inactive call. Active and inactive are the calls of the source. Cut-off read from the data, not from the text of the source: active = growth inhibition above about 70%; inactive = the rest.

Columns and labels:
[1] = NCI Yeast Anticancer Drug Screen. Data for the rad50 strain (AID 155);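 note: 0% = growth of vehicle-only cultures of the same strain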; conditions: S. cerevisiae rad50 strain growth inhibition, active compounds read high
How it was run: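 Cells are treated with compound, grown, and their growth is then scored against vehicle-only cultures of the same repair-deficient yeast strain.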

[2] = NCI Yeast Anticancer Drug Screen. Data for the mec2-1 strain (AID 157); conditions: S. cerevisiae mec2-1 strain, active compounds read high
How it was run: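 mec2-1 yeast strain, carrying an alteration in DNA damage repair or cell cycle control, was exposed to compounds; growth inhibition was measured relative to vehicle-treated controls.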

[3] = NCI Yeast Anticancer Drug Screen. Data for the sgs1 mgt1 strain (AID 161);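 note: 0% = growth of cultures given vehicle only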; conditions: S. cerevisiae sgs1 mgt1 strain, active compounds read high
How it was run: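 Yeast cells carrying a defined DNA-repair defect were exposed to test compounds. Growth inhibition was measured relative to vehicle-treated controls.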

[4] = NCI Yeast Anticancer Drug Screen. Data for the cln2 rad14 strain (AID 165);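 note: 0% = growth equal to vehicle treated cultures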; conditions: S. cerevisiae cln2 rad14 strain, active compounds read high
How it was run: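 Yeast carrying cln2 and rad14 alterations (cell cycle control and DNA damage repair) were exposed to compounds. Growth inhibition was measured against vehicle-treated controls.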

[5] = NCI Yeast Anticancer Drug Screen. Data for the bub3 strain (AID 167); conditions: S. cerevisiae bub3 mutant strain, active compounds read high
How it was run: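 Part of a panel of yeast mutants defective in DNA damage repair or cell cycle regulation. Each strain is grown with compound, and inhibition is calculated relative to solvent-treated cultures.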

[6] = NCI Yeast Anticancer Drug Screen. Data for the mlh1 rad18 strain (AID 175); conditions: S. cerevisiae mlh1 rad18 strain growth inhibition, active compounds read high
How it was run: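 Growth inhibition of the yeast strain was measured after compound exposure and expressed relative to vehicle-treated controls. The strain carries defined defects in DNA damage repair.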

[7] = at 5.0 µM (retest, dose inferred, filed as 0.5)
[8] = at 50.0 µM (retest, dose inferred, filed as 5.0)

Compound | growth inhibition [1, 7] | growth inhibition [1, 8] | growth inhibition ([1]; at 50.0 µM) | growth inhibition [2, 7] | growth inhibition [2, 8] | growth inhibition ([2]; at 50.0 µM) | growth inhibition [3, 7] | growth inhibition [3, 8] | growth inhibition ([3]; at 50.0 µM) | growth inhibition [4, 7] | growth inhibition [4, 8] | growth inhibition ([4]; at 50.0 µM) | growth inhibition [5, 7] | growth inhibition [5, 8] | growth inhibition ([5]; at 50.0 µM) | growth inhibition [6, 7] | growth inhibition [6, 8] | growth inhibition ([6]; at 50.0 µM)
COc1ccc(C(=O)OC(=O)c2ccc(OC)cc2)cc1 | 5% | 9% | 71.4% (active) | -6% | 7% | 18.1% | 2% | -70% | 22.1% | 4% | -4% | 6.05% | -1% | 8% | 28.1% | -10% | 16% | 74.4% (active)
CCCCC(=O)c1nc(N(CC2CCCCC2)C(=O)NC)sc1N | -3% | 11% | 1.8% | -4% | 35% | -13.4% | -1% | 57% | 7.75% | -1% | 7% | 44.2% | -3% | 33% | 6.3% | -3% | 12% | 16.8%
Cn1c2ccccc2c2cc3cnccc3cc21 | -98% | 95% (active) | 98.5% (active) | -50% | 73% (active) | 96.4% (active) | -57% | 82% (active) | 92.6% (active) | -55% | 88% (active) | 96.3% (active) | -68% | 89% (active) | 90.8% (active) | -164% | 93% (active) | 98.7% (active)
CSC(=S)N/N=C(C)/C=C/c1ccccc1 | 9% | 98% (active) | 98.2% (active) | 14% | 98% (active) | 98.5% (active) | 25% | 98% (active) | 97.7% (active) | -10% | 94% (active) | 97.8% (active) | 13% | 98% (active) | 97.4% (active) | 20% | 93% (active) | 95.3% (active)
O=C(NN=C1CCCCC1)c1ccc([N+](=O)[O-])cc1 | -1% | -7% | -0.5% | -17% | -11% | 0.2% | 13% | 9% | 10.6% | -1% | 10% | 37.5% | 19% | 24% | -2.95% | 4% | 7% | 20.2%
C(=C\c1cccc2ccccc12)/c1ccncc1 | 8% | 97% (active) | 98.9% (active) | -19% | 99% (active) | 99.2% (active) | -14% | 98% (active) | 99.2% (active) | -2% | 96% (active) | 99% (active) | 4% | 97% (active) | 98.5% (active) | -11% | 98% (active) | 99.1% (active)
COc1cc(-c2ccc(-[n+]3nc(Cc4ccc5c(c4)OCO5)nn3-c3ccccc3)c(OC)c2)ccc1-[n+]1nc(Cc2ccc3c(c2)OCO3)nn1-c1ccccc1 | 4% | 41% | 68.8% | 1% | 46% | 91.9% (active) | 1% | 49% | 92.6% (active) | 2% | 22% | 37.1% | -1% | 60% | 83.4% (active) | 2% | 79% (active) | 91.4% (active)
CCCCC(O)(c1ccccc1)C(O)(c1ccccc1)c1c(F)c(F)c(F)c(F)c1F (configuration not stated) | 17% | 99% (active) | 81.1% (active) | -3% | 99% (active) | 96.6% (active) | -5% | 98% (active) | 99% (active) | 1% | 98% (active) | 97.3% (active) | -8% | 96% (active) | 98.6% (active) | -4% | 99% (active) | 97.2% (active)
COc1ccc2c(c1)c1c(C)c3cnccc3c(C)c1n2CCCN | 9% | 44% | 74% (active) | 28% | -17% | 27.9% | 2% | 13% | 29.3% | 10% | -9% | -24.1% | 13% | -10% | 46.1% | 9% | 18% | 77.5% (active)
O=[N+]([O-])c1ccc(CC(c2ccc([N+](=O)[O-])cc2)(c2ccc([N+](=O)[O-])cc2)c2ccc([N+](=O)[O-])cc2)cc1 | 2% | -3% | 5.05% | 1% | 1% | 12.6% | 1% | -16% | -19.3% | 5% | -20% | 8.7% | 5% | 4% | 41% | 0% | 1% | 26.9%
COc1cccc2c1C(=O)c1c(O)c3c(c(O)c1C2=O)CC(O)(C(C)=O)CC3OC1CC(NCC2(O)OCC(O)C2O)C(O)C(C)O1 (configuration not stated) | 50% | 96% (active) | 88.8% (active) | 34% | 98% (active) | 88.6% (active) | 33% | 98% (active) | 86.8% (active) | 44% | 97% (active) | 87.4% (active) | 34% | 98% (active) | 87.1% (active) | 40% | 96% (active) | 91% (active)
CCOC(=O)C(Cc1cc(I)c(Oc2ccc(OC)cc2)c(I)c1)NC(C)=O (configuration not stated) | 36% | 92% (active) | 86.8% (active) | 28% | 96% (active) | 83.2% (active) | 41% | 97% (active) | 69% | 23% | 95% (active) | 89.3% (active) | 39% | 96% (active) | 87.9% (active) | 38% | 95% (active) | 87.8% (active)
CCCCCCCCCCCCCCCCCCOC(=O)C(N)CCCCN (configuration not stated) | 2% | 98% (active) | 98.3% (active) | -3% | 97% (active) | 98.8% (active) | 3% | 97% (active) | 50.5% | -7% | 87% (active) | 96.7% (active) | -7% | 96% (active) | 98.2% (active) | -5% | 96% (active) | 98.3% (active)
CCc1cc2c(c3[nH]ccc13)[C@@H](C)C[C@H]2C | -3% | 99% (active) | 73% (active) | 3% | 99% (active) | 84.2% (active) | 0% | 99% (active) | 84.8% (active) | -3% | 98% (active) | 84.3% (active) | 9% | 98% (active) | 91.5% (active) | 2% | 99% (active) | 88.5% (active)
N=C1c2ccccc2-c2ccccc21 | 49% | 49% | 66% | 22% | 17% | 37.2% | 10% | 11% | 40.2% | 12% | 3% | 12.1% | 19% | 24% | 22.9% | 21% | 21% | 26.8%
O=C(OC1=C(Br)C(=O)c2ccccc2C1=O)c1ccccc1 | 13% | 99% (active) | 74.5% (active) | 31% | 99% (active) | 60.2% | 32% | 98% (active) | 66.3% | 4% | 58% | -17% | 12% | 89% (active) | 12.1% | 38% | 98% (active) | 51.2%
Cc1cccc(-c2csc(N)n2)c1 | 0% | 77% (active) | 61.1% | 3% | 35% | 41% | 2% | 37% | 78% (active) | -1% | 31% | 39.6% | -1% | 44% | 31.1% | 1% | 63% | 65.2%
CCCCN(CCCC)CC(O)c1cc(-c2ccc(Cl)cc2)nc2c(-c3ccccc3)cccc12 (configuration not stated) | -1% | 30% | 52.8% | -5% | 13% | 36.3% | 0% | 54% | 80.8% (active) | -7% | 22% | 13.8% | -4% | 24% | 8.15% | 0% | 39% | 66.7%
CCCOC(=O)C#CC(=O)OCCC | 37% | 96% (active) | 94.6% (active) | 29% | 99% (active) | 63% | 43% | 99% (active) | 48.8% | 21% | 99% (active) | 93.6% (active) | 25% | 99% (active) | 7.3% | 69% | 99% (active) | 74.6% (active)
